Hits are enriched below; roughly 12% of the tested compounds scored in any of these assays.
JMJD2A Tudor inh: JMJD2A Tudor domain (human) inhibition; O75164; AlphaScreen JMJD2A-Tudor / H3K4me3 peptide binding; Potency, µM (titrated, usually from 114 µM), inactives show top-dose activity change, negative = inhibition, actives largely listed as inhibitors; 4.4% of 390,000 active; AID 504339; note: % is set by controls: 0 for no effect and ±100 for the full control effect; nearly all actives have a fitted effect of over 50% in size
L3MBTL1 inh: inhibitors of human L3MBTL1; Q9Y468; AlphaScreen L3MBTL1–H3K9me1 peptide binding; Potency, µM (series often up to 57.1 µM), for the others: at the top dose activity, negative = inhibition, actives largely listed as inhibitors; 0.66% of 230,000 active; AID 485360; note: % is set by controls: 0 for no effect and ±100 for the full control effect; nearly all actives have a fitted effect of over 60% in size
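First, the protein-peptide complex forms for 30 min at room temperature (L3MBTL1 50 nM, biotinylated H3K9me1 peptide 75 nM). Next, compounds are pin-transferred and incubated 30 min. Finally, AlphaScreen beads are added and read after 30 min.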
G9a block: G9a (human) methyltransferase inhibition. Q96KQ7. G9a H3K9 monomethylation, AlphaScreen, 2 h. Potency, µM (doses to about 102 µM), without a hit: top-dose activity, negative = inhibition, most hits filed as inhibitors. 8.8% of 350,000 active. AID 504332; note: % is set by controls: 0 for no effect and ±100 for the full control effect; nearly all actives have a fitted effect of over 75% in size
Target sequence (Q96KQ7 913-1193 limits assumed): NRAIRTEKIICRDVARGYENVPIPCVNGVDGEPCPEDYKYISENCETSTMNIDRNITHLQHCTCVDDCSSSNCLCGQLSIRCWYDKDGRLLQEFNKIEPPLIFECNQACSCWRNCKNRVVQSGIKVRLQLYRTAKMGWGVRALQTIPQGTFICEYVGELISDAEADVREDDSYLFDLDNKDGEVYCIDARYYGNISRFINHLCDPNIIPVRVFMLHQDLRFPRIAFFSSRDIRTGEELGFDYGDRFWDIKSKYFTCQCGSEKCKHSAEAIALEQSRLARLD
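G9a (20 nM) was preincubated 15 min with compound, then reacted 2 h at room temperature with 500 nM biotin-H3K9 peptide and 20 µM SAM. Monomethyl-H3K9 detected by AlphaScreen using anti-H3K9me1 antibody.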
HP1b binding inh: HP1-beta chromodomain-methylated histone interaction inhibition | AlphaScreen HP1-beta / biotin-H3K9me3 peptide binding | AID 540317 | P83916 | Potency, µM (top dose mostly 114 µM), without a hit: at the highest dose activity change, negative = inhibition, actives largely listed as inhibitors | 0.56% of 390,000 active; note: nearly all actives have a fitted effect of over 70% in size
Target sequence (P83916 whole entry, looked up): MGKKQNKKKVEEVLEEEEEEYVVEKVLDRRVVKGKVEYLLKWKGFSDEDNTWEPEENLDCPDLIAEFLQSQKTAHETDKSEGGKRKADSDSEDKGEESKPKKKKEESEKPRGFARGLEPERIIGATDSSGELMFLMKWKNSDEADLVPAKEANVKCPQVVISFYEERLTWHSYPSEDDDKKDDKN
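Compound inhibition of the preformed complex between 50 nM HP1-beta and 50 nM biotinylated H3K9me3 peptide was read by AlphaScreen. Buffer was PBS pH 7.4 with 0.01% Tween-20. Incubations ran 30 min at room temperature, with 10 ug/mL donor/acceptor beads.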
Sfp PPTase inh: blocks B. subtilis Sfp PPTase activity | Q9F4F7 | Biochemical Sfp PPTase activity, qHTS | Potency, µM, without a hit: largest response in the series, negative = inhibition, hits mostly inhibitors | 3.5% of 310,000 active;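 note: the enzyme is Sfp with the accession as filed and its product quenches rhodamine fluorescence; 0% = enzyme reaction without inhibitor and -100% = no enzyme wells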
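With Hepes-Na pH 7.6 buffer containing 10 mM MgCl2, Sfp (15 nM) modified BHQ-2-YbbR (12.5 uM) using rhodamine-CoA (5 uM). Two reads 30 minutes apart at 525/598 nm yielded each well's rate.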
BAZ2B inh: BAZ2B (human) inhibition; Q9UIF8; AlphaScreen BAZ2B-H3K14Ac peptide displacement; Potency, µM (series often up to 114 µM), without a hit: at the top dose activity change, negative = inhibition, hits mostly inhibitors; 4.4% of 360,000 active; AID 504333; note: % is set by controls: 0 for no effect and ±100 for the full control effect; nearly all actives have a fitted effect of over 60% in size
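Compounds, titrated to a top concentration of 110 uM, were incubated 30 min at room temperature with preformed BAZ2B/acetyl-K14 H3 peptide complex (50 nM each). Proximity signal was measured by AlphaScreen after 20 min with beads.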
Numbers without * were called inactive; ? = inconclusive; nt = no result given; ! = a repeat was not active; [ ] = remark or other dose. Calls come from the whole dose curve; as a rule, active = well fitted curve in the direction sought with a large enough effect; inconclusive = small, poorly fitted or top-dose-only effect, or another doubt; inactive = no such curve, though single readings can be large; an effect the other way counts as inactive or inconclusive. Potency is the fitted concentration of half-maximal effect.

SMILES | JMJD2A Tudor inh | L3MBTL1 inh | G9a block | HP1b binding inh | Sfp PPTase inh | BAZ2B inh
Cc1cc(/C=N/NC(=O)C(O)(c2ccccc2)c2ccccc2)c(C)n1-c1ccccc1 | ? | -15% | ? | 17% | -9% | ?
COc1ccc(Nc2nc(C)cc(C)c2C(N)=O)c(OC)c1 | -20% | -10% | -5%[59 µM] | 16% | 40µM* | 1%
COc1ccccc1N1CCN(C(=O)CSc2n[nH]c(-c3ccccc3Cl)n2)CC1 | -16% | nt | -5%[59 µM] | 12%[57 µM] | nt | 2%
Cc1nn(Cc2ccc(Cl)c(Cl)c2)c(C)c1NC(=O)c1cc(-c2ccco2)on1 | -15% | -21% | 16µM* | 31% | 45µM* | -24%
O=C(NNc1nc2cc3c(cc2s1)OCCO3)c1ccc(F)cc1 | -14% | -4% | 50µM* | 23% | 56µM* | -9%
Cc1cc(C(=S)N2CCOCC2)c(C)n1-c1ccc(F)cc1 | -16% | -1% | nt | 33% | ? | 45µM*
Cn1c2c(c3ccccc31)CCN=C2c1ccccc1 | -15% | nt | nt | 28% | nt | nt
O=C(COc1ccccc1)Nn1cnc2ccccc21 | -15% | -1% | 20µM* | 31% | ? | ?
CCOC(=O)c1ccccc1NC(=O)c1sc2nc3n(c(=O)c2c1C)CCCCC3 | -10% | nt | 5%[59 µM] | 23% | nt | -2%
Cc1ccc(C)c(NC(=O)CNC(=O)N2CC(=O)Nc3ccccc32)c1 | -3% | nt | 26% | 65% | 9% | -4%[57.1 µM]
Cc1c(C#N)c(O)[nH]c(=O)c1N=Nc1ccc(Br)cc1C(=O)O | ? | nt | 45µM* | -5%[57 µM] | -16% | ?
COC(=O)c1c(N)n(-c2cc(Cl)cc(Cl)c2)c2nc3ccccc3nc12 | -12% | nt | -8%[59 µM] | -8% | nt | ?
O=C1CN(C(=O)COC(=O)c2ccc(N3CCCCCC3)c([N+](=O)[O-])c2)c2ccccc2N1 | ? | -24% | 40µM* | ? | 1% | ?
CCOC(=O)C(N)CSC1CC(=O)N(c2ccc(C(=O)OC)cc2)C1=O (stereo not given) | ? | 10% | 8.9µM* | -16% | -11% | -3%
C/C=C/c1ccc(O)c(OC)c1 | -31% | -3% | 10µM*! | ? | -11% | ?
CCC(Sc1ncccc1C(=O)O)C(=O)N1CCOCC1 (stereo not given) | 5.6µM* | 9% | ? | 49% | 50µM* | ?
Cc1cc(C)n(-c2ccc(C(=O)Nc3ccc(N4CCOCC4)cc3)cc2)n1 | -25% | nt | 56µM* | 24% | 14% | -27%
O=C(NCCN1CCOCC1)c1ccc(/C=C2\Sc3ccccc3N(Cc3ccccc3F)C2=O)cc1 | ? | nt | nt | -4%[57 µM] | -19% | ?
CCOC(=O)c1cc(C(=O)Nc2sc3c(c2C#N)CCCC3)nn1C | -12% | nt | 11µM* | -7% | 35µM* | 17%
CCN(CC)S(=O)(=O)c1cccc(C(=O)Nc2ccccc2C(=O)Nc2ccc(OC)cc2)c1 | -7% | nt | -22%[59 µM] | 26% | nt | 0%
CCc1cccc(C)c1NC(=O)COC(=O)CNS(=O)(=O)/C=C/c1ccccc1 | -2% | -6% | ? | 27% | -7% | -9%
Cc1cc(S(=O)(=O)ON2C(=O)c3ccccc3C2=O)ccc1F | 79µM* | nt | 7.1µM* | ? | 11µM* | -26%
Cc1noc(C)c1-c1ccc2ncnc(NCc3cc(F)cc(F)c3)c2c1 | -22% | nt | nt | nt | 8% | nt
CCn1cc(C2Nc3ccccc3C(=O)N2O)c(C)n1 (stereo not given) | -21% | -6% | 18µM* | 46% | -16% | 8%
O=C(CSc1nnc(-c2cccs2)n1-c1ccccc1)c1ccc2c(c1)OCCO2 | -2% | -4% | 40µM* | 26% | -7% | 11%
SMILES | JMJD2A Tudor inh | L3MBTL1 inh | G9a block | HP1b binding inh | Sfp PPTase inh | BAZ2B inh
O=C1N=C(N2CCOCC2)S/C1=C1\C(=O)N(Cc2ccccc2)c2ccc(Br)cc21 | nt | 0% | ? | nt | -2% | nt
Cc1cc(S(=O)(=O)N2CCN(c3ccccc3F)CC2)ccc1-n1cnnn1 | -13% | nt | 50µM* | 27% | -8% | ?
CCN(c1ccc(NC(=O)c2ccc(Cl)nc2)cc1)C(C)C | -15% | ? | 22µM* | 29% | 7% | ?
COc1ccc(CN2C(=O)c3ccccc3C2C(=O)NC2CCCCCC2)c(OC)c1 (stereo not given) | -16% | nt | -34% | 34% | 8% | 4%
CCOC(=O)c1ccc(NS(=O)(=O)c2cc(-c3onc(C)c3C)ccc2C)cc1 | -13% | nt | 1%[59 µM] | 24% | nt | 2%
Cc1cccc(-c2nc3c4ccccc4nc(N4CCN(c5cc(C)ccc5C)CC4)n3n2)c1 | 4% | nt | 27%[59 µM] | 62% | nt | -16%
CC(C(=O)Nc1ccc(Cl)cc1Cl)N1C(=O)NC2(CCCC2)C1=O (stereo not given) | -6% | nt | 7% | 20% | -1% | -1%
Cc1nc(Nc2c(Cl)cccc2Cl)sc1C(=O)Nc1ccccc1 | -8% | 3% | 50µM* | 25% | 14% | ?
Cc1ccc(-c2ccc(/C=N\NC(=O)c3cc4c(ccc5ccccc54)o3)o2)cc1[N+](=O)[O-] | -32% | 8% | nt | 14% | -11% | 2%
COc1cc(-c2nc(-c3ccccc3)c(-c3cc([N+](=O)[O-])ccc3C)[nH]2)cc(OC)c1OC | ? | -30% | 10µM* | -30% | 5% | ?
Oc1c(C=NCc2ccccc2)sc2ccccc12 | 89µM* | -1% | ? | ? | 10% | ?
COC(=O)c1c(NC(=O)CCCOc2ccccc2C)sc2c1CCC2 | 15% | nt | -23%[59 µM] | 23% | nt | -25%
Cc1cc(OCC(=O)Nc2ccc(S(=O)(=O)N3CCN(C)CC3)cc2)ccc1Cl | -3% | 2% | ? | 51% | -7% | 4%
CCCNC(=O)OC[C@@H]1O[C@H](CCO/N=C\c2ccc(C(=O)N3[C@H](c4ccc(C)cc4)[C@@H](C)CC[C@H]3C(=O)OC)cc2)C=C[C@@H]1Oc1ccc(OC)cc1 | nt | nt | nt | nt | 7% | nt
CCc1ccc(CN(Cc2cn[nH]c2-c2ccc(OC)cc2)C(=O)Nc2ccc(Br)cc2)cc1 | -3% | nt | -1%[59 µM] | 46% | nt | -3%
COc1cc(/C=C/C(=O)OCC(=O)Nc2ccc(C)c(S(=O)(=O)N3CCCCC3)c2)ccc1O | 35µM* | -8% | ? | -15% | 13% | ?
Cc1cccc(-c2nnc3sc(-c4ccccc4C)nn23)c1 | -5% | 5% | 16% | 46% | 50µM* | 2%
COc1ccccc1C1C(C(=O)c2sc(C)nc2C)=C(O)C(=O)N1CCN1CCOCC1 (stereo not given) | -12% | -7% | 40µM* | 35% | -4% | -35%
Cc1cc2ccccc2cc1CN1CCCCC1 | 0% | 2% | 14% | 42% | 21% | -6%

Compound activity deposited in PubChem by National Center for Advancing Translational Sciences (NCATS).
